# PubChem BioAssay (NCATS)
# Results filed as inconclusive are left out. Active and inactive are the calls of the source. The call rests on the fitted dose curve; in most records, active means well fitted inhibition curve with a large enough effect; inconclusive means small, poorly fitted or top-dose-only effect; inactive means flat fitted curve, though single readings scatter. Peptide text beside a SMILES is read from it.
# Test system: CRL-7250
# Test: qHTS assay to identify novel small-molecules to repurpose for Merkel cell carcinoma treatment (AID 1296009); further: nearly all actives have a fitted effect of over 60% in size
# Conditions: MCC and control cell lines, CellTiter-Glo viability, 72 h; series mostly up to 92 µM; activity change, negative = cytotoxicity: at the top concentration
# How it was run: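 Cells were treated for 72 hr at 37 degree celsius with compounds in 8- or 11-point dose response. Viability was read by CellTiter-Glo luminescence, normalized to no-cell (cytotoxicity) and DMSO controls.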
row,Compound,outcome
1,CC(=O)c1c(O)cc2cccc3c2c1CC(C)(O)O3 (stereo not given),inactive
2,C[C@]12CCC(=O)C=C1[C@@H](O)C[C@@H]1[C@@H]2[C@@H](O)C[C@@]2(C)[C@H]1CC[C@]2(O)C(=O)CO,inactive
3,COc1ccc(C2COc3cc(O)ccc3C2)c(O)c1OC (stereo not given),inactive
4,O=C(Nc1ccc2[nH]ncc2c1)C1CCC1,inactive
5,O=C(Nc1ccccc1Br)NC1CCN(c2ccc(C(F)(F)F)cn2)C1 (stereo not given),inactive
6,Fc1ccc(-c2nc(C3CCNCC3)sc2-c2ccnc(NC3CC3)n2)cc1,inactive
7,COc1ccc(CCC(=O)O)c(O[C@@H]2O[C@H](CO)[C@@H](O)[C@H](O)[C@H]2O)c1,inactive
8,O=C(Nc1ccn[nH]1)c1c(F)cccc1F,inactive
9,Cc1ccc([C@@H]2CC=C(C(=O)O)[C@H](c3ccc(C(C)(C)C)cc3)N2S(=O)(=O)c2ccc(C)cc2)cc1,inactive
10,Cn1ccnc1CCOC(c1cc2nccc(C(=O)O)c2[nH]1)c1ccccc1Cl (stereo not given),inactive
11,O=C(O)CCc1cc2ccoc2cc1O[C@@H]1O[C@H](CO)[C@@H](O)[C@H](O)[C@H]1O,inactive
12,Cc1ccc(Nc2nnc(-c3ccc([N+](=O)[O-])cc3)o2)cc1Cl,inactive
13,C=C1C[C@@]23CCC4[C@@](C)(CCC[C@@]4(C)C(=O)OC)C2CC[C@@H]1C3 (stereo not given in full),inactive
14,CC(=O)OC[C@]12[C@H](OC(C)=O)[C@H](OC(=O)c3ccccc3)[C@@H]3[C@@H](OC(C)=O)[C@]1(OC3(C)C)[C@H](C)C[C@H](OC(=O)c1ccccc1)[C@@H]2OC(=O)c1ccccc1,inactive [at 17.4 µM]
15,CC(=O)c1ccc(O[C@@H]2O[C@H](CO[C@@H]3OC[C@@H](O)[C@H](O)[C@H]3O)[C@@H](O)[C@H](O)[C@H]2O)cc1,inactive [at 17.4 µM]
16,CC(=O)NC(C(=O)OC1CCC(C)(C)C2CC=C3C(=O)OCC3C12C)C(C)C (stereo not given),inactive
17,C[C@@H]1O[C@@H](O[C@H]2[C@H](O)[C@@H](O)[C@H](OC[C@H]3O[C@@H](OC(=O)[C@]45CCC(C)(C)C[C@H]4C4=CCC6[C@@]7(C)CC[C@H](O[C@@H]8OC[C@H](O)[C@H](O[C@@H]9O[C@H](CO)[C@@H](O)[C@H](O)[C@H]9O)[C@H]8O)[C@@](C)(CO)C7CC[C@@]6(C)[C@]4(C)CC5)[C@H](O)[C@@H](O)[C@@H]3O)O[C@@H]2CO)[C@H](O)[C@H](O)[C@H]1O (stereo not given in full),inactive [at 9.27 µM]
18,CC(C)(O)C1=CCC23COC(C2)C(O)(C(=O)O)CCC13 (stereo not given),inactive
19,OC[C@H]1O[C@@H](OC[C@H]2O[C@@H](OCc3ccccc3)[C@H](O)[C@@H](O)[C@@H]2O)[C@H](O)[C@@H](O)[C@@H]1O,inactive [at 17.4 µM]
20,COC(=O)C1=C[C@@H](O)[C@@H](O)[C@H](O[C@@H]2O[C@H](COC(=O)/C=C/c3ccccc3)[C@@H](O)[C@H](O)[C@H]2O)C1,inactive [at 17.4 µM]

row,Compound,outcome
1,C[C@@H]1O[C@@H](OC[C@H]2O[C@@H](OCc3ccccc3)[C@H](O)[C@@H](O)[C@@H]2O)[C@H](O)[C@H](O)[C@H]1O,inactive [at 17.4 µM]
2,COc1cc(O)c2c(c1Cl)CC(C)OC2=O (stereo not given),inactive
3,COc1cccc(OC)c1-c1cc(C(=O)N[C@@H](CC(C)C)C(=O)O)nn1-c1ccnc2cc(Cl)ccc12,inactive
4,O=S(=O)(Nc1cc(Cl)c(Oc2cnc3ccccc3c2)c(Cl)c1)c1ccc(Cl)cc1Cl,inactive
5,CCCCNc1ccc(-c2ccc(CN3CCOCC3)cn2)c(NC2CCC(O)CC2)c1 (stereo not given),inactive [at 17.4 µM]
6,O=C(O)/C=C/c1ccc(O)c(O[C@@H]2O[C@H](CO)[C@@H](O)[C@H](O)[C@H]2O)c1,inactive
7,CC(C)(C)NCC(O)COc1cccc2c1CCCC2=O (stereo not given),inactive
8,Cn1c(SCC(=O)N2CCC[C@H]2C(=O)Nc2ccccc2-c2ccccc2)nc2ccccc21,inactive
9,CC[C@H](NC(=O)c1c(O)c(-c2ccccc2)nc2ccccc12)c1ccccc1,inactive
10,CCC(O)C(C)C1CCC(C(C)C(=O)O)O1 (stereo not given),inactive
11,H-DPPDPDRFYGMM-NH2,inactive [at 17.4 µM]
12,C=CC(C)(O)CC/C=C(\C)C(=O)O[C@@H]1[C@@H](O)[C@H](OC(C)(C=C)CC/C=C(\C)C(=O)O)O[C@H](CO)[C@H]1OC(=O)/C(C)=C/CCC(C)(O)C=C (stereo not given in full),inactive [at 17.4 µM]
13,Cc1ccc(C)c(NC(=O)CNS(=O)(=O)c2ccc3[nH]c(=O)oc3c2)c1,inactive
14,O=S(=O)(Nc1ccccn1)c1ccc(N=Cc2c(O)[nH]c3ccc4ncsc4c23)cc1,inactive [at 9.27 µM]
15,C[C@H]1CC[C@H]2[C@@H](C=C[C@@](C)(O)[C@]2(C)C(=O)CCO)C1,inactive
16,C[C@@H](O)[C@H](N)C(=O)N1CCC[C@H]1C(=O)N1CCC[C@H]1C(=O)N[C@H](C(N)=O)[C@@H](C)O (H-TPPT-NH2),inactive [at 9.27 µM]
17,C=C1CCC2C(C)(COC3OC(COC(=O)CC(=O)O)C(O)C(O)C3O)CCCC2(C)C1CCC1=CCOC1=O (stereo not given),inactive [at 17.4 µM]
18,NS(=O)(=O)c1ccc(NC(=O)Nc2ccc(F)cc2)cc1,inactive
19,CC(C)C1C(OC(=O)/C=C/c2ccccc2)CC2(C)OC2CCC2(C)OC2C1O (stereo not given),inactive
20,C[C@@H]1C(=O)OC[C@H]2C(C(=O)O)=C[C@@H]3CC(C)(C)C[C@]312,inactive
